Assay [1] in a line: optical density shifts of acrAB sulA E. coli – strain DRC41, OD650, 48 h, E. coli filamentation inducer project, primary screen (AID 1152).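 Further: E. coli MC1000 strain DRC41 lacking acrAB efflux pump and sulA.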 The conditions noted are these: higher = more signal, called active from +8 up or from −8 down.
A short description of assay [2]: probe aLefty1 binding on compound microarray – biochemical, small-molecule microarray, 635/667 nm fluorescence, primary screen (AID 1153).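 Further: score merges spot fluorescence with signal-to-noise ratio from the scanned slide images.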 Conditions: higher = more signal.
A short description of assay [3]: plasmodial surface anion channel blockers, osmotic lysis – cell-based, P. falciparum Indochina, OD700, 1 h, primary screen (AID 1154). The conditions noted are these: P. falciparum Indochina infected RBC osmotic lysis, higher = more signal, called active from +8 up or from −8 down.
Assay [4] in a line: plasmodial surface anion channel blockers, osmotic lysis – cell-based, P. falciparum Indochina, OD700, 2 h, primary screen (AID 1155).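 Further: lysis reports solute entry through the parasite surface anion channel PSAC.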 The conditions noted are these: P. falciparum Indochina infected erythrocytes, higher = more signal, called active from +8 up or from −8 down.
A short description of assay [5]: changes in parasitized red cell lysis, either direction – P. falciparum Indochina, OD700, 3 h, PSAC antagonist project, primary screen (AID 1156). Conditions: P. falciparum-infected erythrocytes, osmotic lysis, higher = more signal, called active from +8 up or from −8 down.
A short description of assay [6]: plasmodial surface anion channel blockers, osmotic lysis – cell-based, P. falciparum Indochina, OD700, 18 h, primary screen (AID 1157). The conditions noted are these: P. falciparum Indochina infected erythrocytes, osmotic lysis OD700, 18 h; higher = more signal, called active from +8 up or from −8 down.
Assay [7] is described as follows: S6 kinase pathway phospho-S6 level changes – cell-based, A549, cytoblot, luminescence, serum-stimulated, primary screen (AID 1158).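 Further: serum-stimulated A549 lung adenocarcinoma cells; signal is phosphorylated S6 detected by cytoblot immunostaining with HRP secondary.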 Conditions: 5 h, higher = more signal.
Assay [8] concerns the target NADPH oxidase 2 (Homo sapiens) (UniProt P04839). As to the kind of experiment: compounds shifting NOX2 Amplex Red fluorescence – cell-based, HEK293-NOX2, PMA-stimulated, NOX inhibitor project, primary screen (AID 1159). Further: test concentration not given here. Conditions: 45 min, higher = more signal, called active from +8 up or from −8 down.
Assay [9] concerns the target NADPH oxidase 4 (Homo sapiens) (UniProt Q9NPH5). Kind of assay: compounds shifting NOX4 Amplex Red fluorescence – cell-based, HEK293-NOX4, tetracycline-induced, NOX inhibitor project, primary screen (AID 1160). The conditions noted are these: HEK293-NOX4, Amplex Red H2O2 fluorescence, 45 min; higher = more signal, called active from +8 up or from −8 down.
Assay [10] has as its target NADPH oxidase 5 (Homo sapiens) (UniProt Q96PH1). As to the kind of experiment: compounds shifting NOX5 Amplex Red fluorescence – cell-based, HEK293-NOX5, NOX inhibitor project, primary screen (AID 1161). Conditions: HEK293-NOX5, ionomycin, 45 min, higher = more signal.
The nature of assay [11]: compound effects on lung adenocarcinoma cell viability – A549, calcein-AM fluorescence, 48 h, basal, profiling panel (AID 1162). Further: test concentration not given here. The conditions noted are these: higher = more signal.
The nature of assay [12]: compound effects on differentiated 3T3-L1 adipocyte viability – cell-based, 3T3-L1 adipocytes, calcein-AM fluorescence, 48 h, basal, profiling panel (AID 1163). Further: test concentration not given here. Conditions: 3T3-L1 adipocytes viability, higher = more signal.
The nature of assay [13]: compound effects on hepatocellular carcinoma cell viability – HepG2, calcein-AM fluorescence, 48 h, basal, profiling panel (AID 1164). Further: test concentration not given here. Conditions: higher = more signal.
Assay [14] can be described thus: compound effects on multiple myeloma cell viability – MM1S, calcein-AM fluorescence, 48 h, basal, profiling panel (AID 1165). Further: test concentration not given here. The conditions noted are these: higher = more signal.
Assay [15] can be described thus: calcein-AM signal in unstimulated myeloma cells – cell-based, calcein-AM fluorescence, 48 h, PK04 Diversity Set, profiling panel (AID 1166).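 Further: cells grown under basal conditions without added stimulus; test concentration not given here.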 Conditions: RPMI8226 myeloma viability, higher = more signal.
The nature of assay [16]: JC-1 mitochondrial signal, unstimulated HepG2 cells – cell-based, JC-1 fluorescence, 24 h, 100 nL compound, profiling panel (AID 1167). Further: test concentration not given here. Conditions: HepG2 mitochondrial potential, higher = more signal.
Assay [17] can be described thus: JC-1 mitochondrial signal, unstimulated adipocytes – cell-based, JC-1 fluorescence, 3T3-L1 adipocytes, 24 h, 100 nL compound, profiling panel (AID 1168). Further: test concentration not given here. The conditions noted are these: JC-1 mitochondrial fluorescence, higher = more signal, called active from +8 up or from −8 down.
The nature of assay [18]: JC-1 mitochondrial signal, unstimulated myeloma cells – cell-based, JC-1 fluorescence, RPMI8226, 24 h, 100 nL compound, profiling panel (AID 1169). Further: test concentration not given here. Conditions: JC-1 mitochondrial potential fluorescence, higher = more signal.
Assay [19] can be described thus: JC-1 mitochondrial signal, unstimulated MM1S myeloma – cell-based, JC-1 fluorescence, 24 h, 100 nL compound, profiling panel (AID 1170). Further: test concentration not given here. The conditions noted are these: MM1S mitochondrial potential, higher = more signal.
The nature of assay [20]: resazurin metabolic signal in A549 cells – cell-based, resazurin fluorescence, 24 h, PK04 Diversity Set, profiling panel (AID 1171). Further: test concentration not given here. The conditions noted are these: A549 viability, higher = more signal, called active from +8 up or from −8 down. (Resazurin is reduced to fluorescent resorufin, in cell work by metabolically active cells.)

Calls of active or inactive are those of the source.

NADPH oxidase 4 (Homo sapiens), sequence (Q9NPH5 whole entry, looked up): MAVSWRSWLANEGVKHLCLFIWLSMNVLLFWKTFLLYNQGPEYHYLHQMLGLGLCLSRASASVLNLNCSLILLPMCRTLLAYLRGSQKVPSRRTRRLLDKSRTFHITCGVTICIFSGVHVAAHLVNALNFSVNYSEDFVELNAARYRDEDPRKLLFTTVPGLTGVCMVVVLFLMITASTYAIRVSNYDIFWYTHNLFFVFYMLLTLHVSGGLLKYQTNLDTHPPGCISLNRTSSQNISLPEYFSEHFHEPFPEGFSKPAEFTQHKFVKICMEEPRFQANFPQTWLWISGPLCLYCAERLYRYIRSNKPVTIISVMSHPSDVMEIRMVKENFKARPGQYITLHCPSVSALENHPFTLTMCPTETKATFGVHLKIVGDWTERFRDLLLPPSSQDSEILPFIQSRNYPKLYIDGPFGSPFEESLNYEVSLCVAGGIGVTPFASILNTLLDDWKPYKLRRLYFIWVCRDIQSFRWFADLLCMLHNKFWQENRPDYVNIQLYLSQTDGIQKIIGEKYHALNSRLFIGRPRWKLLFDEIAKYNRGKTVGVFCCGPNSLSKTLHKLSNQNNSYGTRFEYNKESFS
NADPH oxidase 2 (Homo sapiens), sequence (P04839 whole entry, looked up): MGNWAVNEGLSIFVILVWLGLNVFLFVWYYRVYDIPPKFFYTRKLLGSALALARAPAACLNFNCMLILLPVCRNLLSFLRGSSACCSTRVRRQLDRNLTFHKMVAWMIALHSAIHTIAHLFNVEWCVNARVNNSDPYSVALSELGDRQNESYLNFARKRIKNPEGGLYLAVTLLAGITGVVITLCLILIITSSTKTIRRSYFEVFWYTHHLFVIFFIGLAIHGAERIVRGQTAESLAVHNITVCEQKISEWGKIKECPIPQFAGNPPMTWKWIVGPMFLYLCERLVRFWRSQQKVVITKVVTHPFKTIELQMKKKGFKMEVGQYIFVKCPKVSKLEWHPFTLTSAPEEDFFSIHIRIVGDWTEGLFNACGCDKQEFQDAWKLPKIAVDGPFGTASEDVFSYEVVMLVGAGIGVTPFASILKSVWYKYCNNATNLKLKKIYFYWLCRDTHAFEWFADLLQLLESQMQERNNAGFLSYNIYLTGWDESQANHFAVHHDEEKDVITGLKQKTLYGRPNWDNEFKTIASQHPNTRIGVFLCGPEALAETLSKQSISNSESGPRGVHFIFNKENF
NADPH oxidase 5 (Homo sapiens), sequence (Q96PH1 whole entry, looked up): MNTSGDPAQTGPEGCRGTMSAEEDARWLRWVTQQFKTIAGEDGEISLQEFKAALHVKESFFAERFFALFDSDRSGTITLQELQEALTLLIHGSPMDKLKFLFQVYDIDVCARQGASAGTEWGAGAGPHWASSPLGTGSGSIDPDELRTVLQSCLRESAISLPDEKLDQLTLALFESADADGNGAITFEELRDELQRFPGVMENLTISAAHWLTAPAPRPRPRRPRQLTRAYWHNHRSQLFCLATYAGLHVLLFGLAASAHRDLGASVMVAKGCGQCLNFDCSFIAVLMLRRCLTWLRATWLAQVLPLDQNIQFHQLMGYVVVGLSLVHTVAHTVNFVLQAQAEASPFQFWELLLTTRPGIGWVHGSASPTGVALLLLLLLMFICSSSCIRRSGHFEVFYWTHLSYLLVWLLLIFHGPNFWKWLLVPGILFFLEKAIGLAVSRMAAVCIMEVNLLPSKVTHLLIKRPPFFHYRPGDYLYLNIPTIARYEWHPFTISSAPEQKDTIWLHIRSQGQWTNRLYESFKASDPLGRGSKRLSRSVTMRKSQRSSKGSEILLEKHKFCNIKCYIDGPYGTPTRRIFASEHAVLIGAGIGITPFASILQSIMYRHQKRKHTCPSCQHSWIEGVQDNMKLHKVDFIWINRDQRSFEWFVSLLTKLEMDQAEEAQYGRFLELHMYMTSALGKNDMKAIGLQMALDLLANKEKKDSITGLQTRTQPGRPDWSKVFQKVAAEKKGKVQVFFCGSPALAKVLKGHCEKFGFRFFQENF

As for `[N-]=[N+]=NCc1ccccc1C[C@@]1(C(=O)N2CCOCC2)N=C(c2ccc(OCCCO)cc2)O[C@@H]1c1ccccc1N=[N+]=[N-]`, the z-score was 0.664 (inactive) in assay [1]; 30.5 (active) in assay [3]; 27.7 (active) in assay [4]; 2.82 (inactive) in [5]; 7.87 (inactive) in assay [6]; 1.36 in assay [7]. For the same compound, the z-score is -1.49 (inactive) in assay [8]; 0.897 (inactive) in assay [9]; -0.107 in assay [10]; -0.884 in [11]; 0.913 in assay [12]; -0.848 in assay [13]. Further, the z-score in [14] was -2.19; in assay [15], -2.3; in assay [16], 0.944; in assay [17], 1.11 (inactive); in [18], -0.982; in assay [19] it was -0.891. Further, the z-score in [20] is -1.75 (inactive). The compound also came in with a composite z-score in assay [2] of 1.1.
With `C[C@@H]1C=CCC(=O)OC[C@H]2O[C@@H](C=C[C@@H]2O)[C@H](C)C=CCC(=O)OC[C@H]2O[C@H]1C=C[C@@H]2O`, the z-score in assay [1] was -1.91 (inactive); in assay [3], 0.43 (inactive); in [4], 0.278 (inactive); in assay [5], -1.65 (inactive); in [6] it was -0.725 (inactive); in assay [7], 2.22. The z-score was -1.01 (inactive) in assay [8]; 0.418 (inactive) in assay [9]; 0.0421 in assay [10]; -0.883 in assay [11]; 1.15 in [12]; 0.158 in assay [13]. For the same compound, the z-score is 0.631 in assay [14]; -1.99 in assay [15]; 0.885 in assay [16]; 0.902 (inactive) in [17]; -0.744 in assay [18]; 0.92 in [19]. Moreover, in assay [20], the z-score is -0.573 (inactive). In [2], this compound had a composite z-score of 0.596.
Turning to `COc1ccc([Si](C)(C)[C@@H]2[C@@H](CC(=O)N(CCO)Cc3ccccc3)O[C@]3(C(=O)N(Cc4cccc(N5CCC5=O)c4)c4ccccc43)[C@H]2C)cc1`, the z-score in assay [1] is 0.557 (inactive); in assay [3] it was 3.67 (inactive); in assay [4] it was 1.49 (inactive); in assay [5] it was 0.0319 (inactive); in [6], 1.19 (inactive); in assay [7], 1.61. In addition, the z-score is 1.34 (inactive) in assay [8]; 1.48 (inactive) in [9]; 3.23 in [10]; -1.45 in [11]; 1.5 in [12]; -2.2 in [13]. Further, the z-score in assay [14] is -2.55; in assay [15], -4.06; in [16], 0.952; in [17], -0.0485 (inactive); in assay [18] it was -0.917; in assay [19] it was -0.523. For the same compound, the z-score in assay [20] was -1.82 (inactive). In assay [2], the composite z-score came to 0.122.
Regarding `C=CCNC(=O)[C@H]1[C@@H]2C(=O)O[C@@H](c3ccccc3)[C@@H](c3ccccc3)N2[C@@H](c2ccccc2OCCO)[C@]12C(=O)N(C(=O)OCCOC)c1ccc(C#CCNC(N)=O)cc12`, the z-score is 1.8 (inactive) in assay [1]; 2.13 (inactive) in assay [3]; -0.0443 (inactive) in assay [4]; 0.391 (inactive) in assay [5]; -1.3 (inactive) in [6]; 1.78 in assay [7]. Further, the z-score in [8] is 1.76 (inactive); in assay [9], 1.35 (inactive); in assay [10], -0.971; in assay [11] it was 0.883; in [12], 1.68; in assay [13], -0.127. Moreover, the z-score in assay [14] was -1.13; in assay [15], -0.66; in assay [16], 0.208; in [17], 1.39 (inactive); in [18] it was -0.711; in assay [19], -0.616. Moreover, the z-score in assay [20] is 1.13 (inactive). The same compound returned a composite z-score in assay [2] of 0.178.
Consider `CO[C@H]1COC(=O)[C@H](C)COC(=O)[C@H](Cc2ccccc2)NC(=O)CC=C[C@H]1C`, for which the z-score in assay [1] was 0.261 (inactive); in assay [3] it was 0.341 (inactive); in assay [4], -1.39 (inactive); in [5], 0.743 (inactive); in assay [6], -1.83 (inactive); in assay [7] it was 0.376. The z-score in assay [8] was -0.823 (inactive); in assay [9] it was 0.901 (inactive); in assay [10], -0.0208; in assay [11], 0.219; in assay [12], -0.0092; in assay [13], 0.284. Further, the z-score in assay [14] was -0.0516; in assay [15], 1.14; in assay [16], 0.744; in assay [17], 0.854 (inactive); in [18], 0.433; in assay [19], 0.213. Further, the z-score in assay [20] is -0.36 (inactive). Also, the composite z-score in assay [2] is 0.351.
In the case of `CCCC[C@@H]1C[C@H]1[C@@H](NC(=O)c1ccccc1)c1ccccc1C(F)(F)F`, the z-score in [1] was -0.94 (inactive); in assay [3], -0.247 (inactive); in assay [4], 0.803 (inactive); in assay [5] it was -0.429 (inactive); in [6], 0.422 (inactive); in [7], 0.807. Moreover, the z-score in assay [8] was 0.566 (inactive); in assay [9], -1.02 (inactive); in assay [10] it was 0.262; in [11], -0.407; in [12] it was 0.128; in assay [13], -0.0379. Further, the z-score is -1.69 in assay [14]; -0.947 in [15]; -1.06 in assay [16]; -0.895 (inactive) in assay [17]; -0.472 in assay [18]; -0.573 in assay [19]. In addition, in [20], the z-score was 2.38 (inactive). This compound registered a composite z-score in [2] of 0.747.
For `C[N+](C)(C)CCCCNC(=O)[C@@H]1C[C@@H]2C(=O)N3CCC[C@H]3C(=O)N2[C@@H]1c1cccc(OCCO)c1`, the z-score is 1.25 (inactive) in assay [1]; 2.9 (inactive) in assay [3]; -0.732 (inactive) in [4]; -2.56 (inactive) in [5]; -2.13 (inactive) in assay [6]; 0.326 in [7]. Besides, the z-score in assay [8] is -1.42 (inactive); in assay [9] it was -0.183 (inactive); in assay [10] it was -0.87; in [11], 0.668; in [12], 1.05; in [13], -0.954. In addition, the z-score in [14] was -0.732; in assay [15] it was -0.179; in assay [16] it was 0.428; in [17], 0.971 (inactive); in assay [18] it was 0.252; in [19] it was 0.791. In addition, in assay [20], the z-score was -0.141 (inactive). The compound also had a composite z-score in [2] of 0.14.
As for `CCOC(=O)C[C@H]1[C@H](OC(=O)Cc2ccc3c(c2)OCO3)[C@@H](NC(=O)c2ccc3ccccc3c2)c2cc(OCCCO)ccc2N1C(=O)Cc1ccc(OC)cc1`, the z-score in assay [1] is 2.54 (inactive); in assay [3], 18 (active); in assay [4], 2.41 (inactive); in assay [5] it was -1.47 (inactive); in assay [6] it was -0.15 (inactive); in assay [7], 2.6. Further, the z-score is -0.629 (inactive) in assay [8]; 0.799 (inactive) in assay [9]; 1.08 in [10]; 1.55 in [11]; 1.08 in [12]; 1.56 in [13]. Moreover, the z-score in [14] is 0.956; in assay [15], 0.41; in [16], 1.66; in [17], -0.14 (inactive); in [18], -0.384; in [19], -1.1. Further, the z-score in [20] was -0.654 (inactive). This compound came in with a composite z-score in assay [2] of -0.0626.
On to `CC(C)(C)OC(=O)CC[C@]1(C(=O)N2CCCCC2)N=C(c2ccc(OCCCO)cc2)O[C@H]1c1ccccc1`, for which the z-score in assay [1] was 0.978 (inactive); in [3] it was 24 (active); in assay [4], 6.24 (inactive); in assay [5] it was 1.03 (inactive); in assay [6], -0.186 (inactive); in assay [7], 2.2. In addition, the z-score in assay [8] is -1.41 (inactive); in assay [9], 1.02 (inactive); in [10], 0.541; in assay [11], 2.04; in assay [12] it was 1.24; in assay [13], 1.01. Also, the z-score in assay [14] is 0.523; in [15], -1.04; in [16] it was 2.2; in [17] it was 2.09 (inactive); in [18] it was -0.123; in assay [19], 0.317. Also, the z-score in assay [20] is -0.354 (inactive). In assay [2], this compound came in with a composite z-score of -0.294.

These data come from PubChem BioAssay.
